# Compounds without any hit were thinned out: in the full panel of roughly 83,000, 20% have a hit.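 Single-dose data. Exposure time 48 hours. Values below 10 considered active.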 Active and inactive are the calls of the source.
# System: KM12 colon
# Assay: NCI-60 one-dose screen, 48 h (100 = growth as untreated, 0 = no growth, -100 = all killed)
# Details: 10 µM unless noted
# Method: Growth inhibition of the KM12 human tumor cell line is measured as a screen for anti-cancer activity. Cells are grown in 96 well plates and exposed to the test compound for 48 hours. Compounds are tested at a single concentration, which is 10^-5 M for most compounds. The reported endpoint is percent growth (GI% or GIPRCNT), where numbers from 0 - 100% represent growth inhibition, and numbers from -100% - 0 represent cell death. For example, a value of 40 represents 60% growth inhibition. A value of 0 means no net growth occurred over the course of the experiment. A value of -40 indicates 40% of cells at the beginning of the experiment died by the end of the experiment. A value of -100 means all cells are dead at the end of the experiment.
# NCI-60 Human Tumor Cell Lines Screen was performed using the standard one-dose NCI protocol, which is described in more detail at https://dtp.cancer.gov/discovery_development/nci-60/default.htm.
# Compounds with GIPRCNT values below 10 were considered active. Activity score was based on GIPRCNT using the following formula: […]
# Score is 0 for GIPRCNT values of 100 or above, 50 for GIPRCNT values of 0, and 100 for GIPRCNT values of -100.
row,Compound,growth
1,CCc1cccc2c1S/C(=C/c1ccc(Cl)cc1)C2=O,98.2% (inactive)
2,CCc1ccc2nc(NC(=O)Cc3csc(NC(=O)c4ccco4)n3)sc2c1,78.6% (inactive)
3,O=c1c2cc(F)cc(Cl)c2sc2c(NCCCNCCO)nc3ccccc3c12,66.7% (inactive)
4,Cc1[nH]c(C(=O)Nc2ccc(C(=O)N3CCNCC3)cc2OC(C)C)c(Cl)c1Cl,50.9% (inactive)
5,COc1cc(C(=O)/C=C/c2sc(Cl)nc2Cl)cc(OC)c1OC,28.4% (inactive)
6,Brc1c[n+](Cc2ccc3ccccc3c2)cn1Cc1ccc2ccccc2c1,-73.5% (active)
7,C=C1C(=O)O[C@H]2[C@H]1CC/C(COC(=O)CSCC(=O)OC/C1=C/CC[C@@]3(C)O[C@H]3[C@H]3OC(=O)C(=C)[C@@H]3CC1)=C\CC[C@@]1(C)O[C@@H]21,69.4% (inactive)
8,COc1ccc(C2=Nn3c(nnc3-c3cc(Cl)cc(Cl)c3Cl)SC2)cc1,6.48% (active)
9,COc1cc(C(=O)/C=C/c2ccc(OCCCCCC[P+](c3ccccc3)(c3ccccc3)c3ccccc3)cc2)cc(OC)c1OC,-86.8% (active)
10,CCOC(=O)Cn1c(C)c(/C=N/NC(=O)c2cc3c(ccc4ccccc43)o2)c2ccccc21,15.6% (inactive)
11,COc1ccc(OC)c(/C=C/c2nnc(Nc3ccccc3)o2)c1,89% (inactive)
12,CCCCCCCCCCCCCCCCCCOc1ccc(CC(=O)OCC[N+](C)(C)C)cc1,96.8% (inactive)
13,NCCCNc1nc2ccccc2c2c(=O)c3cc(OC(F)(F)F)ccc3sc12,-89.3% (active)
14,COc1cccc(-c2nc(-c3ccc(NC(=O)OC(C)C)cc3)[nH]c2-c2ccnc(Br)c2)c1,17% (inactive)
15,c1ccc(Nc2cc(-c3cccnc3)[nH]n2)cc1,96.3% (inactive)
16,Fc1cc(-c2nnc3sc(-c4ccc(Cl)cc4Cl)nn23)c(Cl)cc1Cl,96% (inactive)
17,Cc1ccc(C(=O)N/N=C/c2cccc(Oc3ccccc3)c2)cn1,22.8% (inactive)
18,CCc1ccc(Oc2c(-c3ccc(OCc4ccc(Cl)cc4)cc3O)n[nH]c2C(F)(F)F)cc1,19.5% (inactive)
19,C/C(=C\C(=O)c1ccc(Cl)cc1)c1ccc(Cl)cc1,26.2% (inactive)
20,c1ccc(-c2nc3sc(-c4ccccc4)cn3n2)cc1,81.1% (inactive)

row,Compound,growth
1,COc1ccc(-n2c(N)c(-c3nc4ccccc4[nH]3)cc(C#N)c2=O)cc1,99.9% (inactive)
2,CCOC(=O)C1=C(N)Oc2c(sc3c(C)cccc23)C1c1ccc(F)cc1 (stereo not given),9.22% (active)
3,Cc1onc2c(-c3ccccc3)n[nH]c(=O)c12,107% (inactive)
4,CCOC(=O)c1c2c(n(-c3ccc(C#N)cc3)c1-c1ccccc1)C=CCC2,91.8% (inactive)
5,CC(=O)CC(c1cccs1)c1c(-c2ccccc2)[nH]c2ccccc12 (stereo not given),94.3% (inactive)
6,Cc1cccc2c3c(sc12)C(c1ccc(Cl)cc1)C(C#N)=C(/N=C/c1ccc(Cl)cc1)O3 (stereo not given),9.86% (active)
7,COc1ccc(-c2nnc(COc3ccc(Cl)cc3Cl)o2)cc1OC,58.9% (inactive)
8,O=C(Nc1ccc(F)cc1F)c1cc(F)ccc1O,8.7% (active)
9,CC(=O)c1ccc(Nc2nc(C(C)=O)c(C)s2)cc1,98.5% (inactive)
10,CCOc1cccc(NC2=C(Br)C(=O)C(C)=C(C)C2=O)c1,106% (inactive)
11,CCCCOc1nc2c(C)cccc2cc1-c1cc(-c2ccc(Cl)cc2)nc(-c2ccc(Cl)cc2)c1,97.7% (inactive)
12,COc1cc(C)c(Cc2cnc(N)nc2N)cc1OC,111% (inactive)
13,COc1ccc(S(=O)(=O)n2c3ccccc3n3ncc(-c4nnc(C)o4)c23)cc1,29.8% (inactive)
14,C/C(=C(/c1ccccc1)c1ccc(N2C(=O)c3cccc4c(N5CCN(C)CC5)ccc(c34)C2=O)cc1)c1ccccc1,79.8% (inactive)
15,COc1nc2ccccc2cc1-c1nc2c(cnn2-c2ccccc2)c(=O)[nH]1,29% (inactive)
16,CCc1nnc(NC(=O)c2nnn(-c3ccccc3)c2-c2ccco2)s1,96.9% (inactive)
17,COc1ccc2cc(C(C)C(=O)Nc3ccc(-c4n[nH]c(=S)n4C4CCCCC4)cc3)ccc2c1 (stereo not given),55.9% (inactive)
18,Nc1ccccc1-c1cc2c(c3c1[nH]c1ccccc13)CCCCC2,88.9% (inactive)
19,CCCCCCCCCCCCCCCCCCOc1ccc(CC(=O)OCC[N+]2(C)CCCCC2)cc1,101% (inactive)
20,C=C1CC[C@H](C(C)C)[C@@H]2[C@H]1[C@H]1CC(=C)[C@@H](O)CC[C@@](C)(O)[C@@H]2O1,96.3% (inactive)

# From PubChem BioAssay (NCI)
